In PubChem BioAssay:
Active and inactive are the calls of the source.

What was measured:
[1] = optical density shifts of acrAB sulA E. coli – strain DRC41, OD650, 48 h, E. coli filamentation inducer project, primary screen (AID 1152); conditions: higher = more signal, called active from +8 up or from −8 down;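 note: E. coli MC1000 strain DRC41 lacking acrAB efflux pump and sulA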
[2] = probe aLefty1 binding on compound microarray – biochemical, small-molecule microarray, 635/667 nm fluorescence, primary screen (AID 1153); conditions: higher = more signal;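 note: score merges spot fluorescence with signal-to-noise ratio from the scanned slide images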
[3] = plasmodial surface anion channel blockers, osmotic lysis – cell-based, P. falciparum Indochina, OD700, 1 h, primary screen (AID 1154); conditions: P. falciparum Indochina infected RBC osmotic lysis, higher = more signal, called active from +8 up or from −8 down
[4] = plasmodial surface anion channel blockers, osmotic lysis – cell-based, P. falciparum Indochina, OD700, 2 h, primary screen (AID 1155);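 note: lysis reports solute entry through the parasite surface anion channel PSAC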; conditions: P. falciparum Indochina infected erythrocytes, higher = more signal, called active from +8 up or from −8 down
[5] = changes in parasitized red cell lysis, either direction – P. falciparum Indochina, OD700, 3 h, PSAC antagonist project, primary screen (AID 1156); conditions: P. falciparum-infected erythrocytes, osmotic lysis, higher = more signal, called active from +8 up or from −8 down
[6] = plasmodial surface anion channel blockers, osmotic lysis – cell-based, P. falciparum Indochina, OD700, 18 h, primary screen (AID 1157); conditions: P. falciparum Indochina infected erythrocytes, osmotic lysis OD700, 18 h; higher = more signal, called active from +8 up or from −8 down
[7] = S6 kinase pathway phospho-S6 level changes – cell-based, A549, cytoblot, luminescence, serum-stimulated, primary screen (AID 1158); conditions: 5 h, higher = more signal;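 note: serum-stimulated A549 lung adenocarcinoma cells; signal is phosphorylated S6 detected by cytoblot immunostaining with HRP secondary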
[8] = biological target: NADPH oxidase 2 (Homo sapiens) (UniProt P04839); experiment: compounds shifting NOX2 Amplex Red fluorescence – cell-based, HEK293-NOX2, PMA-stimulated, NOX inhibitor project, primary screen (AID 1159); conditions: 45 min, higher = more signal, called active from +8 up or from −8 down; note: test concentration not given here
[9] = biological target: NADPH oxidase 4 (Homo sapiens) (UniProt Q9NPH5); experiment: compounds shifting NOX4 Amplex Red fluorescence – cell-based, HEK293-NOX4, tetracycline-induced, NOX inhibitor project, primary screen (AID 1160); conditions: HEK293-NOX4, Amplex Red H2O2 fluorescence, 45 min; higher = more signal, called active from +8 up or from −8 down
[10] = biological target: NADPH oxidase 5 (Homo sapiens) (UniProt Q96PH1); experiment: compounds shifting NOX5 Amplex Red fluorescence – cell-based, HEK293-NOX5, NOX inhibitor project, primary screen (AID 1161); conditions: HEK293-NOX5, ionomycin, 45 min, higher = more signal
NADPH oxidase 5 (Homo sapiens), sequence (Q96PH1 whole entry, looked up): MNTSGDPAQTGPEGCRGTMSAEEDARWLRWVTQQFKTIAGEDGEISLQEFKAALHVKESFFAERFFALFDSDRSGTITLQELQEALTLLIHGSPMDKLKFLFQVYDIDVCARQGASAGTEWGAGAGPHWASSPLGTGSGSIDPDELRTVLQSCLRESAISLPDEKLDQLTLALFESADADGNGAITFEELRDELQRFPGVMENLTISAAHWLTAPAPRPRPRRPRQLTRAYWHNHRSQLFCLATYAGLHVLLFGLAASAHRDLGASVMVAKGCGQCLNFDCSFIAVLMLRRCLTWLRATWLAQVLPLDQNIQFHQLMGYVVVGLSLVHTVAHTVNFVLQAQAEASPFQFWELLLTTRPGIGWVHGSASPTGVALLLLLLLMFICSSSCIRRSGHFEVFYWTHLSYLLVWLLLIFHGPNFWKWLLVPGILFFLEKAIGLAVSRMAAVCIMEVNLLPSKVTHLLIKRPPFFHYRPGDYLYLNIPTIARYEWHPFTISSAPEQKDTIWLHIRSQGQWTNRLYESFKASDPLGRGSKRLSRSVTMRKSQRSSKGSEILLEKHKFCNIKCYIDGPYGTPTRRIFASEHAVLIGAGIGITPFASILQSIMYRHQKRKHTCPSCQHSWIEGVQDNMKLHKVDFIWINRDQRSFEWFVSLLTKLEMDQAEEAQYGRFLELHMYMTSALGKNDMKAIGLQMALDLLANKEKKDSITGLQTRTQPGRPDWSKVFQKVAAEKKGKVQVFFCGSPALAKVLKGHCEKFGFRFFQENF

NADPH oxidase 2 (Homo sapiens), sequence (P04839 whole entry, looked up): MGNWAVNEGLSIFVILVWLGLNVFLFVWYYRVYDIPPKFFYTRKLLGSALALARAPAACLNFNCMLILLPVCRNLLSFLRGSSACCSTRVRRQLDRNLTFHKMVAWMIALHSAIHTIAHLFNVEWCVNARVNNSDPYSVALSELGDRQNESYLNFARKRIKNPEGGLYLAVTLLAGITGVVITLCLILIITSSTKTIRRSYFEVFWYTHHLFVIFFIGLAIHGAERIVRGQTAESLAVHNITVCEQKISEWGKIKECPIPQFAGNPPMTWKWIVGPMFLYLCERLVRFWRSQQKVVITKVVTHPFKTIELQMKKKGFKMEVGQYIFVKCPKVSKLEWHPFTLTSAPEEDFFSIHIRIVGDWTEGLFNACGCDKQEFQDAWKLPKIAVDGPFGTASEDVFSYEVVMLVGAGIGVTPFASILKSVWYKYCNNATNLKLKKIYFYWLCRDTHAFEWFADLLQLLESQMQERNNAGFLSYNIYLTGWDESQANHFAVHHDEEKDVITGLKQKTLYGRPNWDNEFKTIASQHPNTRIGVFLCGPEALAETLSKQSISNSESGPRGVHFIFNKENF
NADPH oxidase 4 (Homo sapiens), sequence (Q9NPH5 whole entry, looked up): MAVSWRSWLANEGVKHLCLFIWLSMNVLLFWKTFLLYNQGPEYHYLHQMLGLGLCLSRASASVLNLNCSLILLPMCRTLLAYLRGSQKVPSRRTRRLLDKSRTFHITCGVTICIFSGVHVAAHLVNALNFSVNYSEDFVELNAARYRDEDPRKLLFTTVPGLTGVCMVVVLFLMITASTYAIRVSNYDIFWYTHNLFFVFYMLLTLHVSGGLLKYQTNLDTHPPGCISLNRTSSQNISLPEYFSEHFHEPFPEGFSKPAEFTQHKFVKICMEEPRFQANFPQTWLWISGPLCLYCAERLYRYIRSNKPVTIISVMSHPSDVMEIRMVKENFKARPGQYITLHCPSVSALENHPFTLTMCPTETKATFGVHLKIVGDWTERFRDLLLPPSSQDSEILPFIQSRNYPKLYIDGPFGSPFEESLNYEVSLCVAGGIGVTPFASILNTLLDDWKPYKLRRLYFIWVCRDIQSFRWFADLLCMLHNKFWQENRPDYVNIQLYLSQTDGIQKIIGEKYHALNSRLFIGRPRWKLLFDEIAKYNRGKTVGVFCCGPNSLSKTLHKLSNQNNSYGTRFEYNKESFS

Structure (SMILES) | z-score [1] | composite z-score [2] | z-score [3] | z-score [4] | z-score [5] | z-score [6] | z-score [7] | z-score [8] | z-score [9] | z-score [10]
Cc1ccc(S[C@]2(C(=O)NCc3ccccc3)CC(=O)N(Cc3ccccc3)[C@@H]2c2ccc(CO)cc2)cc1 | -1.24 (inactive) | -0.188 | 1.27 (inactive) | 0.115 (inactive) | -0.376 (inactive) | -0.234 (inactive) | 0.0768 | -1.51 (inactive) | 0.494 (inactive) | -0.189
COc1ccc(C(=O)Nc2cccc(CN3C(=O)[C@@]4(O[C@@H](CCn5cc(CCO)nn5)[C@H]([Si](C)(C)c5ccc(OC)cc5)[C@H]4C)c4ccccc43)c2)cc1 | -2.23 (inactive) | 0.223 | 13.4 (active) | 2.74 (inactive) | 0.318 (inactive) | 1.26 (inactive) | -0.782 | -3.75 (inactive) | -0.389 (inactive) | 2.37
Cc1ccc(F)cc1S(=O)(=O)N[C@@H]1CCN(Cc2ccc(-c3ccccc3)cc2)C1 | -19.4 (active) | 0.121 | 13 (active) | 2.34 (inactive) | 0.349 (inactive) | 1.41 (inactive) | -0.275 | 0.335 (inactive) | -1.62 (inactive) | -1.57
CC(C)C[C@@H]1NC(=O)[C@H]2C[C@@H](C(=O)NCCCCCCNC(=O)CS)[C@@H](c3cccc(OCCO)c3)N2C1=O | 1.03 (inactive) | -0.0523 | 3.77 (inactive) | 0.194 (inactive) | 2.83 (inactive) | -0.042 (inactive) | -0.0016 | 1.14 (inactive) | 0.665 (inactive) | -0.112
COC(=O)c1c(CC[C@@H](CO)NC(=O)N[C@@H](Cc2ccccc2)Cn2cc(C3(O)CCCCC3)nn2)oc(C(C)=O)c1C(=O)OC | 1.27 (inactive) | 0.101 | 2.27 (inactive) | 0.566 (inactive) | 0.999 (inactive) | 0.312 (inactive) | 1.93 | -5.26 (inactive) | -2.18 (inactive) | -4.82
O=C1C[C@]2(c3ccc([N+](=O)[O-])cc3)C(=O)N(CC(F)(F)F)c3cc(CO)ccc3[C@H]2N1CC12CC3CC(CC(C3)C1)C2 | 0.458 (inactive) | -0.629 | 0.56 (inactive) | -0.365 (inactive) | 0.12 (inactive) | 0.255 (inactive) | 0.229 | -0.347 (inactive) | 0.375 (inactive) | 0.0968
NCCCCCCNC(=O)[C@H]1C[C@H]2C(=O)NCC(=O)N2[C@H]1c1cccc(OCCO)c1 | 1.17 (inactive) | 0.119 | 1.68 (inactive) | -0.0225 (inactive) | -1.63 (inactive) | 0.202 (inactive) | 0.384 | 0.719 (inactive) | 0.513 (inactive) | 1.36
O=C1O[C@@H](c2ccccc2)[C@@H](c2ccccc2)N2[C@@H](c3ccc(O)cc3)[C@]3(C(=O)Nc4ccc(C#CC5=CCCCC5)cc43)[C@@H](C(=O)O)[C@H]12 | 4.17 (inactive) | 0.112 | -2.7 (inactive) | -2.38 (inactive) | -9.62 (active) | -3.16 (inactive) | 3.05 | 0.896 (inactive) | -2.76 (inactive) | -1.01
C=C(CCCC)C(=O)CC[C@H](OC(=O)c1cccnc1)c1cccc(OCCO)c1 | -0.03 (inactive) | -0.147 | 20.7 (active) | 4.33 (inactive) | 1.83 (inactive) | 1.19 (inactive) | 0.0701 | -0.372 (inactive) | -0.417 (inactive) | -2.11
COC(=O)[C@@]1(Cc2ccc(F)cc2)[C@H]2c3cc(C(=O)N(C)C)n(CCc4ccccn4)c3C[C@H]2CN1C(=O)c1ccccc1 | -0.815 (inactive) | 1.01 | 1.81 (inactive) | -0.0235 (inactive) | 0.892 (inactive) | -1.66 (inactive) | 0.402 | 0.831 (inactive) | 1.03 (inactive) | 0.234
CC(C)(C)OC(=O)CC[C@@]1(C(=O)NCCN2CCOCC2)N=C(c2ccc(OCCCO)cc2)O[C@@H]1c1ccccc1 | 1.18 (inactive) | 0.296 | 14.8 (active) | 1.8 (inactive) | 0.267 (inactive) | 0.813 (inactive) | 0.413 | 0.63 (inactive) | 1.03 (inactive) | 1.8
Cc1ccc([C@H]2[C@H](C(=O)O)[C@H](Sc3ccccc3)[C@@H](C(C)C)N2S(=O)(=O)c2ccc(C)cc2)cc1 | -1.51 (inactive) | -0.0675 | 1.09 (inactive) | 0.456 (inactive) | -0.922 (inactive) | 0.781 (inactive) | -0.137 | 1.01 (inactive) | 0.349 (inactive) | 1.16
[N-]=[N+]=NCc1ccccc1C[C@]1(C(=O)O)N=C(c2ccc(OCCCO)cc2)O[C@H]1c1ccccc1 | -0.0931 (inactive) | 0.0299 | 9.62 (active) | 0.754 (inactive) | -0.468 (inactive) | -0.0988 (inactive) | -0.381 | 0.453 (inactive) | 1.4 (inactive) | 1.68
CC(C)N1CC=CC23O[C@@H]4C=CCOC(=O)[C@@H]4[C@H]2C(=O)N(CCO)[C@@H]3C1=O (stereo not given in full) | 0.759 (inactive) | -0.0559 | -0.0173 (inactive) | 0.257 (inactive) | -0.288 (inactive) | 0.6 (inactive) | 0.121 | 0.603 (inactive) | 0.865 (inactive) | 0.913
COC(=O)[C@@]1(Cc2ccccc2)[C@H]2c3cc(C(=O)N4CCCC4)n(C)c3C[C@H]2CN1C(=O)c1ccccc1 | -0.308 (inactive) | 0.321 | 1.54 (inactive) | -0.0273 (inactive) | 0.835 (inactive) | 0.396 (inactive) | -0.0948 | -0.153 (inactive) | -0.653 (inactive) | -1.45
O=C(NCc1ccccc1)[C@]1(CCS(=O)(=O)c2ccccc2)N=C(c2ccc(OCCCO)cc2)O[C@@H]1c1ccccc1 | 0.673 (inactive) | -0.345 | 24 (active) | 6.86 (inactive) | 1.85 (inactive) | 1.45 (inactive) | -0.402 | 0.0459 (inactive) | 0.902 (inactive) | 0.242
COc1ccc(CCN2C(=O)[C@@]3(Cc4ccccc42)c2ccccc2C(=O)N(Cc2ccccc2Cl)[C@H]3c2ccc(CO)cc2)cc1 | 0.641 (inactive) | 0.0844 | 2.59 (inactive) | 0.346 (inactive) | 0.679 (inactive) | 0.425 (inactive) | 0.306 | 1.3 (inactive) | -1.49 (inactive) | 1.28
CCOC(=O)C[C@H]1[C@H](OC(=O)c2ccc(C(=O)c3ccccc3)cc2)[C@@H](NC(=O)C2CCCCC2)c2cc(OCCCO)ccc2N1C(=O)c1ccccc1 | -1.01 (inactive) | 0.315 | 1.31 (inactive) | -0.889 (inactive) | -0.562 (inactive) | -0.23 (inactive) | -0.0118 | 0.469 (inactive) | 1.26 (inactive) | 1.77
CC(C)OC(=O)CC(=O)CC(O)c1ccc(C#N)cc1 (stereo not given) | 0.567 (inactive) | 0.213 | 1.96 (inactive) | -0.344 (inactive) | -0.745 (inactive) | -1.79 (inactive) | 1.02 | 0.574 (inactive) | -0.518 (inactive) | -0.252
COCCOC(=O)N1C(=O)[C@@]2(c3ccccc31)[C@H](c1ccc(O)cc1)N1[C@H](c3ccccc3)[C@H](c3ccccc3)OC(=O)[C@H]1[C@@H]2C(=O)N1CCc2cc(OC)c(OC)cc2C1 | 0.682 (inactive) | -0.181 | 0.428 (inactive) | -0.261 (inactive) | 0.0172 (inactive) | -1 (inactive) | 1.55 | 0.343 (inactive) | 0.594 (inactive) | 1.95
CCOC(=O)C[C@H]1[C@H](OC(=O)Cc2ccc3c(c2)OCO3)[C@@H](NC(=O)c2ccc(-c3ccccc3)cc2)c2cc(OCCCO)ccc2N1C(=O)c1ccccc1 | 2.36 (inactive) | -0.122 | 8.3 (active) | 1.63 (inactive) | -0.825 (inactive) | 0.505 (inactive) | -0.0321 | -0.588 (inactive) | 0.674 (inactive) | 1.8
Cc1ccc(S[C@]2(C(=O)NCC(C)C)CC(=O)N(Cc3ccccc3Cl)[C@@H]2c2ccc(CO)cc2)cc1 | -0.132 (inactive) | -0.188 | 1.14 (inactive) | 0.61 (inactive) | -0.23 (inactive) | 0.0839 (inactive) | 0.534 | -1.85 (inactive) | 0.717 (inactive) | -0.393
COC(=O)c1ccc(OC)c(/C=C\CC(OC(C)=O)c2ccccc2)c1 (stereo not given) | 0.0491 (inactive) | -0.795 | 8.02 (active) | 0.898 (inactive) | -0.358 (inactive) | 0.303 (inactive) | -0.0878 | 0.0248 (inactive) | 0.415 (inactive) | -1.65
COCCOC(=O)N1C(=O)[C@@]2(c3ccccc31)[C@H](C(=O)Nc1nc3ccccc3s1)[C@H]1C(=O)O[C@H](c3ccccc3)[C@H](c3ccccc3)N1[C@@H]2c1ccc(OCCO)cc1 | 0.258 (inactive) | 0.258 | 4.45 (inactive) | 1.76 (inactive) | 0.505 (inactive) | 1.63 (inactive) | 0.44 | -0.207 (inactive) | 0.842 (inactive) | 2.22
COCCOC(=O)N1C(=O)[C@@]2(c3cc(C#CCC(C(=O)OC)C(=O)OC)ccc31)[C@H](C(=O)N1CCN(c3ncccn3)CC1)[C@H]1C(=O)O[C@H](c3ccccc3)[C@H](c3ccccc3)N1[C@@H]2c1ccc(OCCO)cc1 | 3.02 (inactive) | -0.0511 | 17.3 (active) | 3.12 (inactive) | -0.153 (inactive) | 0.857 (inactive) | 2.2 | 1.41 (inactive) | 1.43 (inactive) | 0.897
